Out of some 310,000 compounds screened, about 14,000 (4.5%) showed an effect of 50% or more. The effect is printed as a negative number. The full list was thinned out, with strong results kept by preference.
These compounds were tested against human ether-à-go-go-related gene (hERG) potassium channel (human, UniProt Q12809) (assay: primary screen, population patch clamp on CHO cells stably expressing hERG; higher = less effect of the substance).
Chain of human ether-à-go-go-related gene (hERG) potassium channel (Q12809 whole entry, looked up): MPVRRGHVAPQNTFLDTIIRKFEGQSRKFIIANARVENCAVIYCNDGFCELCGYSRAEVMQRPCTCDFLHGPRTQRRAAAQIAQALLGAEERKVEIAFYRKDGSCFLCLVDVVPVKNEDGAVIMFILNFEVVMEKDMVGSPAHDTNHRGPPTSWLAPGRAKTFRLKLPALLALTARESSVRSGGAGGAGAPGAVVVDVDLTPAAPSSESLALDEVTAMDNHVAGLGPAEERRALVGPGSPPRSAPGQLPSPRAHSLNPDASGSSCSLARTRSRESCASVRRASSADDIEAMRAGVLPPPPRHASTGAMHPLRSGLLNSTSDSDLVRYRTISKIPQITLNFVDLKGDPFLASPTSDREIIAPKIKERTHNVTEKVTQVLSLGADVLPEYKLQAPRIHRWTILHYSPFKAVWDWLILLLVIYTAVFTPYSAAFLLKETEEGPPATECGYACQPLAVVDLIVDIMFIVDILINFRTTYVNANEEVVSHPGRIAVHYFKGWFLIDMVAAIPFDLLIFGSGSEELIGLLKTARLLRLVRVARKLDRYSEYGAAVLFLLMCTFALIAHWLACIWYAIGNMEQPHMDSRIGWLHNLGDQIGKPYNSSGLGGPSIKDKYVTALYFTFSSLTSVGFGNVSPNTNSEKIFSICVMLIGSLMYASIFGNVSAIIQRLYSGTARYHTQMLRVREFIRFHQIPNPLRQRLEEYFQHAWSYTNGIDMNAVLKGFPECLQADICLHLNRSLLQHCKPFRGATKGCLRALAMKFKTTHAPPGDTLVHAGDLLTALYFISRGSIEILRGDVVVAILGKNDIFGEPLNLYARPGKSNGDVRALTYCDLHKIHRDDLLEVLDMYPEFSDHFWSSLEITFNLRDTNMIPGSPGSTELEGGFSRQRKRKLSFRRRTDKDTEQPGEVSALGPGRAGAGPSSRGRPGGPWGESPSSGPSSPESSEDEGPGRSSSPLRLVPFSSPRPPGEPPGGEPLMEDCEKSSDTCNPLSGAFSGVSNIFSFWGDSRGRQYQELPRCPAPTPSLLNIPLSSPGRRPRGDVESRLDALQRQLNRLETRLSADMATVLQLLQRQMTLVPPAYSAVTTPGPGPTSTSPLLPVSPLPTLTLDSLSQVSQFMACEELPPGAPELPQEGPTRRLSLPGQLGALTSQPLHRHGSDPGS
CN(CCOc1ccccc1)C(=O)c1ccc(OC2CCN(C(=O)C3CC3)CC2)cc1 was tested, and the “hERG current change (%, negative = inhibition) at 10uM” value was -25.7%.
COc1cccc(NC(=S)N(CCN2CCCCC2)Cc2ccco2)c1 was tested, and the “hERG current change (%, negative = inhibition) at 10uM” value was -43.9%.
For O=[N+]([O-])c1cccnc1NCCc1ccccc1, the “hERG current change (%, negative = inhibition) at 10uM” value was -18.9%.
Cc1ccc2c(c1)N(Cc1ccc3c(c1)OCO3)C(=O)C(C)O2 (centres unmarked) was tested, and the “hERG current change (%, negative = inhibition) at 10uM” value was -13.5%.
COc1ccc(C)cc1-n1nnnc1SCC1CCCCO1 (centres unmarked) was tested, and the “hERG current change (%, negative = inhibition) at 10uM” value was -14.8%.
For NC(=O)COc1ccc(-n2cnnn2)cc1, the “hERG current change (%, negative = inhibition) at 10uM” value was 32.4%.
For COCCN1Cc2cccc(C(=O)NCc3cccnc3)c2C1=O, the “hERG current change (%, negative = inhibition) at 10uM” value was 3.96%.
O=C(/C=C/c1ccc(O)c(O)c1)NC(=O)c1ccccc1O was tested, and the “hERG current change (%, negative = inhibition) at 10uM” value was 6.74%.
In the case of Cc1ccccc1N(CC(=O)NC1CCCC1)C(=O)CS(=O)CC(=O)Nc1ccc2c(c1)OCO2 (centres unmarked), the “hERG current change (%, negative = inhibition) at 10uM” value is reported as -8.74%.
O=C(NCc1ccc(F)cc1)c1cccc(S(=O)(=O)N2CCOCC2)c1 was tested, and the “hERG current change (%, negative = inhibition) at 10uM” value was -25.4%.
For O=C(O)/C=C/C(=O)N1CCN(C(c2ccccc2)c2ccccc2)CC1, the “hERG current change (%, negative = inhibition) at 10uM” value was 40.8%.
With CC(=O)N(c1ccccc1)C1SC(=O)N(c2ccccc2)C1=O (centres unmarked) the “hERG current change (%, negative = inhibition) at 10uM” value was 13.9%.
For CCOc1ccc(CN2CCN(Cc3c[nH]c4ccccc34)CC2)cc1.O=C(O)C(=O)O, the “hERG current change (%, negative = inhibition) at 10uM” value was -84.4%.
O=C(c1ccc2n[nH]nc2c1)N1CCN(c2ccc(C(F)(F)F)cn2)CC1 was tested, and the “hERG current change (%, negative = inhibition) at 10uM” value was -26.7%.
O=C(OCc1cccc(Cl)c1)c1cc([N+](=O)[O-])ccc1N1CCOCC1 was tested, and the “hERG current change (%, negative = inhibition) at 10uM” value was -38.7%.
With O=C(Nc1cccc(S(=O)(=O)N2CCCCC2)c1)C1CC1 the “hERG current change (%, negative = inhibition) at 10uM” value was -10.6%.
With CCOc1ccc(S(=O)(=O)N2CCN(CN3C(=O)CC4(CCCC4)C3=O)CC2)cc1 the “hERG current change (%, negative = inhibition) at 10uM” value was -8.79%.
For CN(Cc1nccn1C)C(=O)CC1C(=O)NCCN1Cc1ccc(F)cc1Cl (centres unmarked), the “hERG current change (%, negative = inhibition) at 10uM” value was -68.9%.
In the case of CCCCCC(=O)N1CCN(CCN=CC2=C(O)CC(c3ccco3)CC2=O)CC1 (centres unmarked), the “hERG current change (%, negative = inhibition) at 10uM” value is reported as -76.2%.
In the case of COc1ccc(C2=NO[C@@H]3C(=O)N(Cc4ccccc4)C(=O)[C@H]23)cc1OC, the “hERG current change (%, negative = inhibition) at 10uM” value is reported as -1.95%.
For CC(=O)NCCn1c(SCc2cc(=O)n3cc(Cl)ccc3n2)nc2ccccc2c1=O, the “hERG current change (%, negative = inhibition) at 10uM” value was -50.7%.
In the case of Cc1cc(NC(=O)COC(=O)CSc2nc3cc(Cl)ccc3n2Cc2ccccc2)no1, the “hERG current change (%, negative = inhibition) at 10uM” value is reported as -19.9%.
COC(=O)C1CCN(Cc2cc(=O)oc3cc(OC)ccc23)CC1 was tested, and the “hERG current change (%, negative = inhibition) at 10uM” value was -17.8%.
For CC(C)c1nc2oc3c(NCc4cccnc4)ncnc3c2c2c1CCC2, the “hERG current change (%, negative = inhibition) at 10uM” value was -50.2%.
With COc1ccc(CCNC(=O)c2cccc3c2C(=O)N(C2CCCCC2)C3)cc1OC the “hERG current change (%, negative = inhibition) at 10uM” value was -24.1%.
In the case of COc1ccc(C(=O)N/C(=C\c2cccs2)C(=O)N2CCN(C)CC2)cc1OC, the “hERG current change (%, negative = inhibition) at 10uM” value is reported as -56.4%.
For CCOC(=O)c1ccc(NC(=S)N(CCN2CCCCCC2)Cc2cccs2)cc1, the “hERG current change (%, negative = inhibition) at 10uM” value was -11.6%.
In the case of COc1ccc(S(=O)(=O)NCc2cccnc2)cc1C, the “hERG current change (%, negative = inhibition) at 10uM” value is reported as 17.1%.
CC(C)Oc1cccc(C(=O)C2CCCN(C(=O)c3ccc4c(c3)OCO4)C2)c1 (centres unmarked) was tested, and the “hERG current change (%, negative = inhibition) at 10uM” value was -26.9%.
With COc1cc(OC)c(C(=O)Nc2cccc(C(C)=O)c2)cc1OC the “hERG current change (%, negative = inhibition) at 10uM” value was -9.08%.
In the case of CCN1CCN(CCOc2cccc(Cl)c2Cl)CC1.O=C(O)C(=O)O, the “hERG current change (%, negative = inhibition) at 10uM” value is reported as -3.27%.
In the case of CC1CCC2(CC1)NC(=O)N(CC(=O)NCc1ccc(F)cc1)C2=O (centres unmarked), the “hERG current change (%, negative = inhibition) at 10uM” value is reported as -21.2%.
In the case of Cl.Fc1ccc(COc2ccc(Br)cc2CNCc2ccncc2)cc1, the “hERG current change (%, negative = inhibition) at 10uM” value is reported as -74.7%.
With O=S(=O)(c1cccs1)N1CCN(c2ccccc2Cl)CC1 the “hERG current change (%, negative = inhibition) at 10uM” value was 9.51%.
With O=P(O)(O)O.c1ccc(CSCCc2ccncc2)cc1 the “hERG current change (%, negative = inhibition) at 10uM” value was -5.48%.
Cc1ccn2c(=O)nc(SCc3cccc(C(F)(F)F)c3)nc2c1 was tested, and the “hERG current change (%, negative = inhibition) at 10uM” value was -51.5%.
In the case of Cc1cccc(C)c1OCc1cc(C(=O)N2CCN(c3ccccc3)CC2C)no1 (centres unmarked), the “hERG current change (%, negative = inhibition) at 10uM” value is reported as 7.3%.
In the case of CCCCC(CC)C(=O)Nc1ccccc1C#N (centres unmarked), the “hERG current change (%, negative = inhibition) at 10uM” value is reported as -4.83%.
For N#Cc1nc(-c2ccco2)oc1NCc1ccc(F)cc1, the “hERG current change (%, negative = inhibition) at 10uM” value was -4.84%.
With O=C(c1ccco1)N1CCN(CC(O)COc2ccc(Br)cc2)CC1 (centres unmarked) the “hERG current change (%, negative = inhibition) at 10uM” value was -72.6%.
With NS(=O)(=O)c1cccc(NC(=O)CSc2nnc(C3CC3)n2C2CC2)c1 the “hERG current change (%, negative = inhibition) at 10uM” value was 8.95%.
With CCOc1ccccc1/C=N/Nc1cc(C)nc2ccc(C)cc12 the “hERG current change (%, negative = inhibition) at 10uM” value was 8.9%.
For CC(=C1C(=O)c2ccccc2C1=O)N1CCN(Cc2ccccc2)CC1, the “hERG current change (%, negative = inhibition) at 10uM” value was -26.6%.
For COc1ccc(C(=O)N/C(=C\c2cccc3ccccc23)C(=O)N2CCN(C)CC2)cc1, the “hERG current change (%, negative = inhibition) at 10uM” value was -65.6%.
CNc1nc(NN)nc(Nc2ccccc2)n1 was tested, and the “hERG current change (%, negative = inhibition) at 10uM” value was 9.76%.
In the case of CCCc1c(O)nc(SCC(=O)O)[nH]c1=O, the “hERG current change (%, negative = inhibition) at 10uM” value is reported as 67.7%.
With Cc1ccc2nc(N3CCN(C(=O)c4cccs4)CC3)c(C#N)cc2c1 the “hERG current change (%, negative = inhibition) at 10uM” value was -76.9%.
In the case of NS(=O)(=O)c1ccc(CCNC(=O)c2ccc(Cl)cc2[N+](=O)[O-])cc1, the “hERG current change (%, negative = inhibition) at 10uM” value is reported as 16.7%.
With CC1CC(=S)Nc2ccccc2S1 (centres unmarked) the “hERG current change (%, negative = inhibition) at 10uM” value was 11.1%.
In the case of CCOC(=O)c1sc(NC(=O)CSc2nc(C)cc(C(F)(F)F)n2)c(C#N)c1C, the “hERG current change (%, negative = inhibition) at 10uM” value is reported as 4.26%.
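Note: peak tail current of the secondary pulse compared with the same well before compound.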
